# Source: the supplement of paper PMC8728848
# The entries come from a sample that favours the strongest signals as a whole.
# B1: Gal 8 (Mus musculus), Q9JL15 (protein)
# chain: MGGSHHHHHHGMASMLSLNNLQNIIYNPIIPYVGTITEQLKPGSLIVIRGHVPKDSERFQVDFQLGNSLKPRADVAFHFNPHFKRSSCIVCNTLTQEKWGWEEITYDMPFRKEKSFEIVFMVLKNKFQVAVNGRHVLLYAHRISPEQIDTVGIYGKVNIHSIGFRFSSASALPHTLGDLQSMETSALGLTQINRENIQKPGKLQLSLPFEARLNASMGPGRTVVIKGEVNTNARSFNVDLVAGKTRDIALHLNPHLNVKAFVRNSFLQDAWGEEERNITCFPFSSGMYFEMIIYCDVREFKVAINGVHSLEYKHRFKDLSSIDTLSVDGDIRLLDVRSW
# Assays:
# Assay in all cases: glycan array binding signal (z-score within array); higher = stronger binding
# Conditions in all cases: glycan notation: IUPAC condensed, linker removed; mutation: R82H, R255H
# [1] = target: Fuc(a1-2)Gal(b1-3)GlcNAc(b1-3)[Gal(b1-4)GlcNAc(b1-6)]Gal(b1-4)Glc
# Method in brief: (§1)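 Glycan array data were curated from 3228 arrays in the Consortium for Functional Glycomics database and kept only where the protein sequence was available. Glycan names were converted to IUPAC-condensed notation, and columns mapping to the same glycan were averaged. The binding signal is a within-array Z-score, averaged across arrays of the same protein sequence at different concentrations or buffers and across linkers. Negative Z-scores can be read as non-binding.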
# [2] = target: Fuc(a1-2)Gal(b1-3)[Fuc(a1-4)]GlcNAc(b1-2)Man(a1-3)[Fuc(a1-2)Gal(b1-3)[Fuc(a1-4)]GlcNAc(b1-2)Man(a1-3)]Man(b1-4)GlcNAc(b1-4)GlcNAc
# Method in brief: as §1
# [3] = target: Fuc(a1-2)[Gal(a1-3)]Gal(b1-3)GlcNAc(b1-2)Man(a1-3)[Fuc(a1-2)[Gal(a1-3)]Gal(b1-3)GlcNAc(b1-2)Man(a1-6)]Man(b1-4)GlcNAc(b1-4)GlcNAc
# Method in brief: as §1
# [4] = target: Fuc(a1-2)[Gal(a1-3)]Gal(b1-4)GlcNAc(b1-6)GalNAc
# Method in brief: as §1
# [5] = target: Fuc(a1-2)[GalNAc(a1-3)]Gal
# Method in brief: as §1
# [6] = target: Fuc(a1-2)[GalNAc(a1-3)]Gal(b1-3)GalNAc(b1-3)Gal(a1-4)Gal(b1-4)Glc
# Method in brief: as §1
# [7] = target: Fuc(a1-2)[GalNAc(a1-3)]Gal(b1-3)GlcNAc(b1-2)Man(a1-3)[Fuc(a1-2)[GalNAc(a1-3)]Gal(b1-3)GlcNAc(b1-2)Man(a1-6)]Man(b1-4)GlcNAc(b1-4)GlcNAc
# Method in brief: as §1
# [8] = target: Fuc(a1-2)[GalNAc(a1-3)]Gal(b1-4)GlcNAc(b1-2)Man(a1-3)[Fuc(a1-2)[GalNAc(a1-3)]Gal(b1-4)GlcNAc(b1-2)Man(a1-6)]Man(b1-4)GlcNAc(b1-4)GlcNAc
# Method in brief: as §1
# [9] = target: Fuc(a1-2)[GalNAc(a1-3)]Gal(b1-4)GlcNAc(b1-3)Gal(b1-4)GlcNAc
# Method in brief: as §1
# [10] = target: Fuc(a1-2)[GalNAc(a1-3)]Gal(b1-4)GlcNAc(b1-3)[Fuc(a1-2)[GalNAc(a1-3)]Gal(b1-4)GlcNAc(b1-6)]GalNAc
# Method in brief: as §1
# [11] = target: Fuc(a1-3)[Gal(b1-4)]GlcNAc(b1-6)GalNAc
# Method in brief: as §1
# [12] = target: Fuc(a1-3)[Gal3S(b1-4)]Glc
# Method in brief: as §1
# Fuc(a1-4)GlcNAc = target: Fuc(a1-4)GlcNAc
# Method in brief: as §1
# [13] = target: Gal(a1-3)Gal(b1-3)GlcNAc(b1-2)Man
# Method in brief: as §1
# [14] = target: Gal(a1-3)[Gal(a1-4)]Gal(b1-4)GlcNAc
# Method in brief: as §1
# Gal(a1-4)Gal(b1-4)Glc = target: Gal(a1-4)Gal(b1-4)Glc
# Method in brief: as §1
# Gal(b1-2)Gal = target: Gal(b1-2)Gal
# Method in brief: as §1
# Gal(b1-3)GalNAc = target: Gal(b1-3)GalNAc
# Method in brief: as §1
# [15] = target: Gal(b1-3)GalNAc(b1-3)Gal(a1-4)Gal(b1-4)Glc
# Method in brief: as §1
# [16] = target: Gal(b1-3)GalNAc(b1-4)Gal(b1-4)Glc
# Method in brief: as §1
# [17] = target: Gal(b1-3)GlcNAc(a1-3)Gal(b1-4)GlcNAc
# Method in brief: as §1
# [18] = target: Gal(b1-3)GlcNAc(b1-3)Gal(b1-4)Glc
# Method in brief: as §1
# [19] = target: Gal(b1-3)GlcNAc(b1-6)GalNAc
# Method in brief: as §1
# [20] = target: Gal(b1-3)[Fuc(a1-4)]GlcNAc(b1-6)GalNAc
# Method in brief: as §1
# Gal(b1-4)GlcNAc(b1-2)Man = target: Gal(b1-4)GlcNAc(b1-2)Man
# Method in brief: as §1
# [21] = target: Gal(b1-4)GlcNAc(b1-3)Gal(b1-4)GlcNAc(b1-2)Man(a1-3)[Gal(b1-4)GlcNAc(b1-3)Gal(b1-4)GlcNAc(b1-2)Man(a1-6)]Man(b1-4)GlcNAc(b1-4)GlcNAc
# Method in brief: as §1
# [22] = target: Gal(b1-4)GlcNAc(b1-3)Gal(b1-4)GlcNAc(b1-3)Gal(b1-4)GlcNAc(b1-3)Gal(b1-4)GlcNAc(b1-3)Gal(b1-4)GlcNAc(b1-2)[Gal(b1-4)GlcNAc(b1-3)Gal(b1-4)GlcNAc(b1-3)Gal(b1-4)GlcNAc(b1-3)Gal(b1-4)GlcNAc(b1-3)Gal(b1-4)GlcNAc(b1-6)]Man(a1-6)[Gal(b1-4)GlcNAc(b1-3)Gal(b1-4)GlcNAc(b1-3)Gal(b1-4)GlcNAc(b1-3)Gal(b1-4)GlcNAc(b1-3)Gal(b1-4)GlcNAc(b1-2)Man(a1-3)]Man(b1-4)GlcNAc(b1-4)[Fuc(a1-6)]GlcNAc
# Method in brief: as §1
# [23] = target: Gal(b1-4)GlcNAc(b1-3)Gal(b1-4)GlcNAc(b1-3)Gal(b1-4)GlcNAc(b1-3)Gal(b1-4)GlcNAc(b1-3)Gal(b1-4)GlcNAc(b1-3)Gal(b1-4)GlcNAc(b1-2)Man(a1-3)[Gal(b1-4)GlcNAc(b1-3)Gal(b1-4)GlcNAc(b1-3)Gal(b1-4)GlcNAc(b1-3)Gal(b1-4)GlcNAc(b1-3)Gal(b1-4)GlcNAc(b1-3)Gal(b1-4)GlcNAc(b1-2)Man(a1-6)]Man(b1-4)GlcNAc(b1-4)GlcNAc
# Method in brief: as §1
binder,measurement,setting,value
B1,glycan array binding signal (z-score),[1],1.15
same,glycan array binding signal (z-score),[2],-0.083
same,glycan array binding signal (z-score),[3],4.77
same,glycan array binding signal (z-score),[4],-0.168
same,glycan array binding signal (z-score),[5],-0.248
same,glycan array binding signal (z-score),[6],-0.253
same,glycan array binding signal (z-score),[7],7.3
same,glycan array binding signal (z-score),[8],6.58
same,glycan array binding signal (z-score),[9],-0.08
same,glycan array binding signal (z-score),[10],0.117
same,glycan array binding signal (z-score),[11],-0.212
same,glycan array binding signal (z-score),[12],-0.192
same,glycan array binding signal (z-score),Fuc(a1-4)GlcNAc,0.01
same,glycan array binding signal (z-score),[13],-0.263
same,glycan array binding signal (z-score),[14],-0.236
same,glycan array binding signal (z-score),Gal(a1-4)Gal(b1-4)Glc,-0.18
same,glycan array binding signal (z-score),Gal(b1-2)Gal,-0.193
same,glycan array binding signal (z-score),Gal(b1-3)GalNAc,-0.251
same,glycan array binding signal (z-score),[15],-0.235
same,glycan array binding signal (z-score),[16],-0.226
same,glycan array binding signal (z-score),[17],-0.269
same,glycan array binding signal (z-score),[18],-0.263
same,glycan array binding signal (z-score),[19],-0.274
same,glycan array binding signal (z-score),[20],-0.243
same,glycan array binding signal (z-score),Gal(b1-4)GlcNAc(b1-2)Man,-0.197
same,glycan array binding signal (z-score),[21],0.454
same,glycan array binding signal (z-score),[22],6
same,glycan array binding signal (z-score),[23],7.05
